This is an account of results in PMC5540273 (PLoS ONE, 2017).

Among the test systems are PRKX; PRP4; QSK; RAF1; RET; RIOK1; RIOK2; RIOK3; RIPK1; RIPK2; RIPK4; RIPK5; ROCK1; ROCK2; ROS1.
Common to all, as to conditions: concentration: 1 μM, replicates: in singlicate; n = 1
For a further experiment, the system named is T1, PRKR.
T1 construct: gene EIF2AK2

The subject of another experiment is T2, PYK2.
T2 construct: gene PTK2B

Experiment [1] relates to RPS6KA4(Kin.Dom.1-N-terminal).
Experiment [2] concerns RPS6KA4(Kin.Dom.2-C-terminal).
Experiment [3] deals with RPS6KA5(Kin.Dom.1-N-terminal).
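Also: KINOMEscan kinase panel screen.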

As to `C[C@@H]1CCN(C(=O)CO)C[C@@H]1N(C)c1ncnc2[nH]ccc12`, the “%Inh” value is 0% with PRKR; 7% in the experiment with PRKX; 0% in the experiment with PRP4; 0% with PYK2; 0% in the experiment with QSK; 0% with RAF1. Moreover, the “%Inh” value with RET, with RIOK1, with RIOK2, in the experiment on RIOK3, in the experiment with RIPK1 and in the experiment on RIPK2 was 0% each time. The “%Inh” value stood at 0% with RIPK4; 12% in the experiment with RIPK5; 16% in the experiment on ROCK1; 23% in the experiment with ROCK2; 0% in the experiment on ROS1; 88% in [1]. Besides, the “%Inh” value in experiment [2] and in [3] was 0% in each case.
On to `CS(=O)(=O)CCNCc1ccc(-c2ccc3ncnc(Nc4ccc(OCc5ccccc5)c(Cl)c4)c3c2)o1.Cl` [GW574783], for which the “%Inh” value was determined as 0% with PRKR; 17% with PRKX; 12% in the experiment with PRP4; 0% in the experiment with PYK2; 2% with QSK; 19% in the experiment on RAF1. Further, the “%Inh” value in the experiment on RET is given as 0%; in the experiment on RIOK1, 32%; with RIOK2, 6%; in the experiment on RIOK3, 0%; with RIPK1, 9%; in the experiment on RIPK2 it was 79%. Also, the “%Inh” value is listed as 0% in the experiment with RIPK4; 0% with RIPK5; 22% in the experiment with ROCK1; 21% in the experiment on ROCK2; 0% with ROS1; 32% in [1]. For the same molecule, the “%Inh” value in experiment [2] is 0%; in [3], 28%.
With `COC(=O)c1c(-c2ccccc2)c2cc(Cl)ccc2c(=O)n1Cc1ccc(S(C)(=O)=O)cc1`, the “%Inh” value in the experiment with PRKR came to 0%; in the experiment with PRKX it was 16%; in the experiment on PRP4, 1%; in the experiment on PYK2 it was 0%; in the experiment on QSK, 0%; with RAF1 it was 49%. For the same molecule, the “%Inh” value was 2% with RET; 0% in the experiment on RIOK1; 29% with RIOK2; 0% in the experiment with RIOK3; 0% in the experiment with RIPK1; 0% in the experiment with RIPK2. The “%Inh” value in the experiment on RIPK4 amounted to 13%; with RIPK5, 4%; with ROCK1, 6%; in the experiment with ROCK2, 0%; in the experiment on ROS1 it was 0%; in [1], 0%. For the same molecule, the “%Inh” value in experiment [2] worked out at 5%; in experiment [3], 8%.
On to `Nc1nccc2scc(-c3ccc4c(c3)CCN4C(=O)Cc3cc(F)ccc3F)c12` [GSK2587663], for which the “%Inh” value in the experiment on PRKR came out at 0%; in the experiment on PRKX, 1%; with PRP4, 10%; with PYK2, 6%; in the experiment on QSK, 16%; with RAF1, 18%. Also, the “%Inh” value with RET worked out at 65%; with RIOK1, 25%; in the experiment with RIOK2, 3%; in the experiment with RIOK3, 0%; with RIPK1 it was 83%; with RIPK2, 3%. The “%Inh” value in the experiment with RIPK4 was found to be 0%; in the experiment on RIPK5, 0%; in the experiment with ROCK1 it was 28%; in the experiment on ROCK2, 12%; in the experiment with ROS1 it was 16%; in [1], 14%. Besides, the “%Inh” value in experiment [2] came out at 0%; in experiment [3], 15%.
Regarding `NC(=O)c1sc(-n2cnc3ccccc32)cc1OCc1ccccc1F` [GSK1024306], the “%Inh” value was found to be 0% in the experiment with PRKR; 3% with PRKX; 2% with PRP4; 40% in the experiment on PYK2; 0% in the experiment with QSK; 0% in the experiment on RAF1. In addition, the “%Inh” value is reported as 24% with RET; 77% in the experiment on RIOK1; 79% in the experiment with RIOK2; 65% in the experiment with RIOK3; 0% in the experiment with RIPK1; 13% in the experiment with RIPK2. In addition, the “%Inh” value in the experiment with RIPK4 came to 0%; with RIPK5, 0%; in the experiment on ROCK1, 85%; in the experiment with ROCK2, 86%; in the experiment with ROS1, 4%; in experiment [1] it was 17%. The “%Inh” value in experiment [2] stood at 0%; in experiment [3], 17%.
In the case of `N#Cc1ccc(Oc2ccc(Nc3ncnc4cc[nH]c34)cc2Cl)cc1`, the “%Inh” value was found to be 0% in the experiment on PRKR; 7% in the experiment with PRKX; 0% in the experiment on PRP4; 10% with PYK2; 0% with QSK; 0% in the experiment on RAF1. For the same molecule, the “%Inh” value was 19% with RET; 21% with RIOK1; 8% in the experiment on RIOK2; 1% with RIOK3; 2% with RIPK1; 26% with RIPK2. In addition, the “%Inh” value in the experiment with RIPK4 was 0%; in the experiment with RIPK5, 6%; in the experiment on ROCK1, 2%; in the experiment on ROCK2 it was 0%; with ROS1 it was 0%; in experiment [1] it was 0%. Further, the “%Inh” value in experiment [2] came to 8%; in [3], 20%.
In the case of `CCc1nc(-c2cccc(C)c2)c(-c2ccnc(NC(=O)c3ccccc3)c2)s1`, the “%Inh” value came to 0% in the experiment on PRKR; 0% with PRKX; 10% with PRP4; 11% with PYK2; 0% in the experiment on QSK; 22% in the experiment on RAF1. The “%Inh” value with RET was determined as 0%; with RIOK1 it was 14%; in the experiment on RIOK2 it was 8%; in the experiment on RIOK3, 4%; in the experiment with RIPK1 it was 0%; with RIPK2, 52%. The “%Inh” value in the experiment on RIPK4 came out at 42%; with RIPK5, 0%; in the experiment on ROCK1 it was 35%; with ROCK2, 0%; in the experiment with ROS1 it was 0%; in experiment [1], 0%. In addition, the “%Inh” value was determined as 8% in experiment [2] and 3% in [3].
Consider `Nc1n[nH]c2nnc(-c3ccccc3)cc12` [SB-517389], for which the “%Inh” value in the experiment on PRKR was 0%; with PRKX it was 0%; in the experiment on PRP4, 33%; with PYK2 it was 0%; in the experiment with QSK, 0%; in the experiment with RAF1, 6%. For the same molecule, the “%Inh” value came out at 88% in the experiment on RET; 26% with RIOK1; 0% in the experiment on RIOK2; 0% in the experiment with RIOK3; 0% in the experiment with RIPK1; 17% in the experiment with RIPK2. Further, the “%Inh” value in the experiment with RIPK4 is recorded as 17%; in the experiment with RIPK5 it was 0%; with ROCK1 it was 0%; with ROCK2 it was 0%; with ROS1, 0%; in [1] it was 4%. The figures for the “%Inh” value in [2] and in experiment [3] were 38% and 5%, respectively.
`Fc1cccc(COc2ccc(Nc3ncnc4nn5ccccc5c34)cc2Cl)c1` [GW689066]: the “%Inh” value in the experiment with PRKR came to 0%; in the experiment with PRKX it was 2%; in the experiment with PRP4, 0%; in the experiment on PYK2 it was 0%; in the experiment on QSK, 0%; with RAF1, 4%. Moreover, the “%Inh” value is reported as 0% in the experiment on RET; 20% in the experiment on RIOK1; 0% with RIOK2; 0% in the experiment with RIOK3; 0% in the experiment on RIPK1; 0% in the experiment on RIPK2. Besides, the “%Inh” value with RIPK4 is recorded as 0%; in the experiment with RIPK5 it was 0%; in the experiment with ROCK1, 40%; with ROCK2, 33%; in the experiment on ROS1 it was 1%; in experiment [1], 17%. Besides, the “%Inh” value in experiment [2] and in [3] was 0% each time.
As for `Cn1ccc2ncnc(Oc3ccc(NC(=O)Nc4cccnc4)c(Cl)c3)c21`, the “%Inh” value in the experiment on PRKR worked out at 7%; with PRKX, 12%; with PRP4, 20%; in the experiment on PYK2, 9%; with QSK, 0%; in the experiment on RAF1, 0%. The “%Inh” value with RET was determined as 52%; with RIOK1, 0%; in the experiment on RIOK2, 53%; in the experiment on RIOK3, 4%; in the experiment on RIPK1 it was 0%; in the experiment with RIPK2, 3%. Moreover, the “%Inh” value was determined as 0% in the experiment with RIPK4; 19% in the experiment on RIPK5; 1% in the experiment with ROCK1; 0% in the experiment on ROCK2; 0% in the experiment on ROS1; 0% in experiment [1]. The “%Inh” value was 0% in experiment [2] and 17% in experiment [3].
On to `Cl.Cl.c1ccc(-c2cc3ccncc3cc2OC2CCNCC2)cc1` [GSK1122999], for which the “%Inh” value with PRKR was 0%; in the experiment on PRKX, 34%; in the experiment with PRP4, 0%; with PYK2, 10%; in the experiment on QSK, 7%; in the experiment on RAF1, 12%. In addition, the “%Inh” value is 28% in the experiment with RET; 33% in the experiment on RIOK1; 0% with RIOK2; 45% in the experiment on RIOK3; 31% in the experiment on RIPK1; 17% in the experiment with RIPK2. In addition, the “%Inh” value in the experiment with RIPK4 amounted to 9%; in the experiment with RIPK5, 1%; in the experiment with ROCK1, 94.6%; in the experiment on ROCK2 it was 91.6%; in the experiment on ROS1 it was 33%; in experiment [1], 11%. Further, the “%Inh” value in experiment [2] came out at 39%; in experiment [3], 27%.
